From PubChem BioAssay (Tox21)
Values joined by “and” are separate entries in the source; they are usually repeats but may differ in a detail not shown here. Identical values can stand only once. Records with an inconclusive call do not appear. A call without a number means that no potency is given here. A structure can be active in one record and inactive in another. Active and inactive are the calls of the source. Unless noted, calls follow the shape of the dose curve; as a rule, active = well fitted curve in the direction sought with a large enough effect in the repeat runs; inconclusive = weak or mixed curves; inactive = no such curve, though single readings can be large; an effect the other way counts as inactive or inconclusive.

How the values were obtained:
[1] = qHTS assay to identify small molecule agonists of the hypoxia (HIF-1) signaling pathway - cell viability counter screen (AID 1224844; calls by dose curve; also: nearly all actives have a fitted effect of over 50% in size; also: potency is read from the fitted curve at half-maximal effect)
Outline: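 Cytotoxicity measured by CellTiter-Glo ATP luminescence in the wells also read for beta-lactamase signal. Cells were HRE-bla ME-180 (2,000/well, 0.5% dialyzed FBS), exposed to compounds for 17 h at 37C.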

[2] = qHTS assay to identify small molecule agonists of H2AX (AID 1224845; active = well fitted activation curve with a large enough effect in the signal ratio in the repeat runs, not every such curve was filed as active; the % refers to the signal ratio; also: potency is read from the fitted curve at half-maximal effect)
Outline: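 Phospho-H2AX Ser139 measured by HTRF (ex 320 nm; em 665 and 620 nm) after 24 hr antibody incubation. Compounds, 15 concentrations, 0.76% DMSO, were applied to CHO-K1 cells for 3hr at 37C before lysis.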

[3] = qHTS assay to identify small molecule agonists of the hypoxia (HIF-1) signaling pathway (AID 1224846; active = well fitted activation curve with a large enough effect in the signal ratio in the repeat runs, not every such curve was filed as active; the % refers to the signal ratio)
Outline: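 Compounds added to ME-180 cells carrying hypoxia-response-element beta-lactamase reporter (0.5% dialyzed FBS, 5 h preplating), 17 h at 37C; agonist activity detected by CCF4-AM B/G FRET read-out.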

[4] = qHTS assay to identify small molecule agonists of H2AX - cell viability counter screen (AID 1224847; calls by dose curve; also: nearly all actives have a fitted effect of over 30% in size; also: potency is read from the fitted curve at half-maximal effect)
Outline: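 CHO-K1 cells plated overnight at 37C, then exposed 3 h at 37C to compounds at 15 concentrations (0.76% DMSO final). Viability by CellTiter-Glo luminescence after 30 min at room temperature.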

[5] = qHTS RealTime-Glo MT Cell Viability Assay in HepG2 cells - 24 hour (AID 1224867); also: nearly all actives have a fitted effect of over 50% in size; also: potency is read from the fitted curve at half-maximal effect
Outline: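 Tox21 10K library screened in qHTS format on HepG2 cells carrying RealTime-Glo reagents. Compounds were added after a 5 h preincubation, and the luminescent signal from continuous culture was measured repeatedly during 40 h treatment.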

[6] = qHTS RealTime-Glo MT Cell Viability Assay in HEK293 cells - 32 hour (AID 1224868); also: nearly all actives have a fitted effect of over 50% in size; also: potency is read from the fitted curve at half-maximal effect
Outline: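 Luminescence generated by NanoLuc from substrate produced by living HEK293 cells served as the viability signal. Each value reflects the reading at its stated time point during continuous 40 h compound exposure at 37 C.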

[7] = A CellTox Green Cytotoxicity Assay to monitor cytotoxicity in HEK293 cells - 0 hour (AID 1224869); also: nearly all actives have a fitted effect of over 50% in size
Outline: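 Fluorescence from a DNA-binding dye excluded by viable cells was measured repeatedly in the same HEK293 wells (600 cells/well) during continuous compound exposure at 37 C. Each assay gives one read point: 0, 8, 16, 24, 32 or 40 h.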

[8] = qHTS RealTime-Glo MT Cell Viability Assay in HepG2 cells - 40 hour (AID 1224870); also: nearly all actives have a fitted effect of over 50% in size; also: potency is read from the fitted curve at half-maximal effect
Outline: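 Real-time viability: cells seeded at 600 per well together with NanoLuc and cell-permeant prosubstrate, compounds added after 5 h incubation. Luminescence tracked at 0, 8, 16, 24, 32 and 40 h of exposure.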

[9] = qHTS assay to identify small molecule antagonists of the estrogen related receptor (ERR) signaling pathway from Tox21 library (AID 1224848); also: nearly all actives have a fitted effect of over 50% in size; also: potency is read from the fitted curve at half-maximal effect
Outline: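 Luciferase luminescence (ONE-Glo, 30 min room temperature) was the read-out. Cells of the NTP-supplied ERR line, 2,000 per well, were given 6 h at 37 C before compound addition in DMSO and 18 h exposure at 37 C.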

[10] = qHTS assay to identify small molecule agonists of the estrogen related receptor (ERR) signaling pathway from Tox21 library (AID 1224849; calls by dose curve; also: nearly all actives have a fitted effect of over 15% in size); conditions: ERR reporter cell line, ONE-Glo luciferase, 18 h
Outline: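 Luminescent agonist read-out (One-Glo, 30-minute room-temperature incubation) following 18-hour compound treatment at 37 C of the ERR cell line, which had been plated 6 hours before dosing.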

Structure (SMILES) | Potency [1] | Potency [2] | outcome [3] | Potency [4] | Potency [5] | Potency [6] | Potency [7] | Potency [8] | Potency [9] | activity change, positive = activation ([10]; at 92.4 µM (top of the series)) | activity change, positive = activation ([10]; at 42.5 µM (top of the series))
OCC1CO1 (centres undefined) | inactive | inactive | inactive | inactive | inactive | inactive | inactive | inactive |  |  | 
CCN(C(C)=O)c1cccc(-c2ccnc3c(C#N)cnn23)c1 | inactive | inactive | inactive | inactive | inactive | inactive | inactive | inactive |  |  | 
C1CCNCC1 | inactive | inactive | inactive | inactive | inactive | inactive | inactive | inactive |  |  | 
CC(Cl)C(=O)O (centres undefined) | inactive | inactive | inactive | inactive | inactive | inactive | inactive | inactive |  |  | 
C[N+]1(CCC(C(N)=O)(c2ccccc2)c2ccccc2)CCCCC1 | inactive | inactive | inactive | inactive | inactive | inactive | inactive | inactive |  |  | 
COCc1cnc(C2=NC(C)(C(C)C)C(=O)N2)c(C(=O)O)c1 (centres undefined) | inactive | inactive | inactive |  | inactive | inactive | inactive | inactive |  |  | 
CC(C)c1ccc(NC(=O)N(C)C)cc1 | inactive | inactive | inactive |  | inactive | inactive | inactive | inactive | inactive | 33.4% (active) | 
CC(Oc1cc(Cl)c(Cl)cc1Cl)C(=O)O (centres undefined) | inactive | inactive | inactive | inactive | inactive | inactive | inactive | inactive |  |  | 
C[C@]12CC[C@H]3[C@@H](CCC4=CC(=O)CC[C@@H]43)[C@@H]1CC[C@@H]2OC(=O)CCc1ccccc1 | inactive | inactive | inactive |  | inactive | inactive | inactive | inactive | inactive |  | 10.2% (inactive)
C[CH2][Hg][S]c1ccccc1C(=O)O | 616 nM (active) and 1.9 µM (active) | 4.01 µM (active) |  | 17.9 µM (active) and 24.7 µM (active) | 2.19 µM (active) and 2.13 µM (active) | 977 nM (active) and 1.07 µM (active) | inactive | 2.19 µM (active) and 2.39 µM (active) | inactive and 16.8 µM (active) |  | 
CC(C)C1(C)N=C(c2ncccc2C(=O)O)NC1=O (centres undefined) | inactive | inactive | inactive | inactive | inactive | inactive | inactive | inactive |  |  | 
CC(=O)OC(c1ccccc1)C(Cl)(Cl)Cl (centres undefined) | inactive | inactive | inactive |  | inactive | inactive | inactive | inactive |  |  | 
COc1cc(CC(C)N)c(OC)cc1Br (centres undefined) | inactive |  | inactive | inactive | inactive |  | inactive | inactive | inactive | -12.2% (inactive) | 
O=C1c2ccccc2C(=O)N1SC(Cl)(Cl)Cl | 3.83 µM (active) and 7.76 µM (active) | 9.93 µM (active) and 16 µM (active) |  | 12.5 µM (active) | 34.2 µM (active) and 13.8 µM (active) | 6.82 µM (active) and 6.92 µM (active) | inactive | 34.2 µM (active) and 15.5 µM (active) | 30.2 µM (active) and 30.6 µM (active) | -68.2% (inactive) and -64.1% (inactive) | 
O=C(NCNC(=O)NC1C(=O)NC(=O)N1CO)NC1C(=O)NC(=O)N1CO (centres undefined) | inactive | inactive |  | inactive | inactive | inactive | inactive | inactive | inactive |  | 
C=CCc1ccc(OC(=O)Cc2ccccc2)c(OC)c1 | inactive | inactive | inactive | inactive | inactive |  | inactive | inactive |  |  | 
CCC(C)(C)c1ccc(O)c(C(C)(C)CC)c1 | 19.3 µM (active) and 24.5 µM (active) | 56 µM (active) and 35.7 µM (active) |  | 88.8 µM (active) and 40.1 µM (active) |  | 48.5 µM (active) and inactive | inactive | inactive | 60.4 µM (active) and inactive |  | 
CCOP(=S)(OCC)SCSc1cc(Cl)ccc1Cl | inactive | inactive | inactive | inactive | inactive | inactive | inactive | inactive |  |  | 
C[C@H]1O[C@H](OC2[C@@H](O)[C@@H](O)C(O)[C@H](O)[C@H]2O)[C@@H](N)C[C@@H]1N=C(N)C(=O)O (some centres undefined) | inactive | inactive | inactive | inactive | inactive | inactive | inactive | inactive |  |  | 
Clc1ccc2ccccc2c1 | inactive | inactive | inactive | inactive | inactive |  | inactive | inactive |  |  | 
CC(Cc1ccccc1)NCc1ccccc1Cl (centres undefined) | inactive | inactive |  |  | inactive | inactive | inactive | inactive |  |  | 
CCCSP(=S)(OCC)Oc1ccc(SC)cc1 (centres undefined) | inactive |  | inactive | inactive | inactive | inactive | inactive | inactive | inactive | 2.16% (inactive) | 
O=C(CCl)CCl | 21.9 µM (active) | 104 µM (active) |  | inactive | inactive | 18 µM (active) and 19.5 µM (active) | inactive | inactive |  |  | 
O=[N+]([O-])/C=C/c1ccccc1 | 24.9 µM (active) and 54.9 µM (active) | 20.1 µM (active) |  |  | 44.4 µM (active) and 19.5 µM (active) | 7.03 µM (active) and 13.8 µM (active) | inactive | 19.8 µM (active) and 13.8 µM (active) | 22 µM (active) |  | 
COP(=O)(OC)OC(Br)C(Cl)(Cl)Br (centres undefined) | 43.6 µM (active) | inactive | inactive | inactive | inactive |  | inactive | inactive |  |  | 
CCCCCBr | inactive | inactive | inactive | inactive | inactive |  | inactive | inactive |  |  | 
CC1(C)[C@H](C(=O)O[C@H](C#N)c2cccc(Oc3ccccc3)c2)[C@@H]1C=C(Br)Br | inactive | inactive |  | inactive | inactive | inactive | inactive | inactive |  | -23.2% (inactive) and -24.2% (inactive) | 
